From PubChem BioAssay (NCATS)
Results filed as inconclusive are left out. The source made the active and inactive calls. Unless noted, calls follow the shape of the dose curve; as a rule, active = well fitted curve in the direction sought with a large enough effect; inconclusive = small, poorly fitted or top-dose-only effect, or another doubt; inactive = no such curve, though single readings can be large; an effect the other way counts as inactive or inconclusive.

Tests used:
[1] = target: Rap guanine nucleotide exchange factor 3 (Homo sapiens) (UniProt O95398); assay: Confirmatory qHTS for antagonist of cAMP-regulated guanine nucleotide exchange factor 3 (EPAC1) (AID 1645880); also: nearly all actives have a fitted effect of over 55% in size; also: potency is read from the fitted curve at half-maximal effect
Rap guanine nucleotide exchange factor 3 (Homo sapiens), sequence (O95398 whole entry, looked up): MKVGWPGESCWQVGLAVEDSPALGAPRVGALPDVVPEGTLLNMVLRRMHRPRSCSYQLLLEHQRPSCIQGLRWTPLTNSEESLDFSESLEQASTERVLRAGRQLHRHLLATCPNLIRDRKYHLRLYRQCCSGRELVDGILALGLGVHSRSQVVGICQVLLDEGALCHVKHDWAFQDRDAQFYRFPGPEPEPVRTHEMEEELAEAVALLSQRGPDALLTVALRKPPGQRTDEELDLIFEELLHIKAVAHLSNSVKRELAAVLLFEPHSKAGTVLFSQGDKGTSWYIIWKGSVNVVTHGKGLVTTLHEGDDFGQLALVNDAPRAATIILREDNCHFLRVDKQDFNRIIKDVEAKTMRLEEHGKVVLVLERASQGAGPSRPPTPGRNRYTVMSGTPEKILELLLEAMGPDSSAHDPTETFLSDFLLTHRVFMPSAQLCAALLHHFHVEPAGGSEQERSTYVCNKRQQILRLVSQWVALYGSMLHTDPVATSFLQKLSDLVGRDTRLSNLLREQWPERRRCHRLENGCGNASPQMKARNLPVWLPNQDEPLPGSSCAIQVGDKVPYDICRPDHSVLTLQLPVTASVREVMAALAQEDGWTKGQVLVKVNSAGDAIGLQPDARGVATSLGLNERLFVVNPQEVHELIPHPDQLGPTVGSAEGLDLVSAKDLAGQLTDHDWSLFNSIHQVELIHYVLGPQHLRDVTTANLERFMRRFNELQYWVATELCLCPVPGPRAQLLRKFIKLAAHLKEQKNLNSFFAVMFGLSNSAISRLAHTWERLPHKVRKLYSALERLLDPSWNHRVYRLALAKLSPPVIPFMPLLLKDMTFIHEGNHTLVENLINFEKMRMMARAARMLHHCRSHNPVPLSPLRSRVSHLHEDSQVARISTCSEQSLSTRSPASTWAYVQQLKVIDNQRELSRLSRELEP
Method in brief: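 Nucleotide exchange uses 100 nM EPAC1, 250 nM RAP1B-BODIPY-GDP and 50 uM GDP, with compounds in a concentration-titration series. After 5 min at room temperature, fluorescence (480 nm ex/540 nm em) is read every 5 min for 30 min. Data are normalized to control ATA and DMSO.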

[2] = target: Rap guanine nucleotide exchange factor 3 (Homo sapiens) (UniProt O95398); assay: Confirmatory qHTS for agonist of cAMP-regulated guanine nucleotide exchange factor 3 (EPAC1) (AID 1645881); also: nearly all actives have a fitted effect of over 75% in size; also: potency is read from the fitted curve at half-maximal effect;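 as to activation: EPAC1 catalysed release of BODIPY-GDP from Rap1B seen as fluorescence loss; 100% = effect of cAMP agonist control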
[3] = target: Rap guanine nucleotide exchange factor 4 (Homo sapiens) (UniProt Q8WZA2); assay: Confirmatory qHTS for agonist of cAMP-regulated guanine nucleotide exchange factor 4 (EPAC2) (AID 1645884);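 also: nucleotide exchange releases bodipy-GDP from Rap1 and this lowers its fluorescence; nearly all actives have a fitted effect of over 65% in size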; also: potency is read from the fitted curve at half-maximal effect
Rap guanine nucleotide exchange factor 4 (Homo sapiens), sequence (Q8WZA2 whole entry, looked up): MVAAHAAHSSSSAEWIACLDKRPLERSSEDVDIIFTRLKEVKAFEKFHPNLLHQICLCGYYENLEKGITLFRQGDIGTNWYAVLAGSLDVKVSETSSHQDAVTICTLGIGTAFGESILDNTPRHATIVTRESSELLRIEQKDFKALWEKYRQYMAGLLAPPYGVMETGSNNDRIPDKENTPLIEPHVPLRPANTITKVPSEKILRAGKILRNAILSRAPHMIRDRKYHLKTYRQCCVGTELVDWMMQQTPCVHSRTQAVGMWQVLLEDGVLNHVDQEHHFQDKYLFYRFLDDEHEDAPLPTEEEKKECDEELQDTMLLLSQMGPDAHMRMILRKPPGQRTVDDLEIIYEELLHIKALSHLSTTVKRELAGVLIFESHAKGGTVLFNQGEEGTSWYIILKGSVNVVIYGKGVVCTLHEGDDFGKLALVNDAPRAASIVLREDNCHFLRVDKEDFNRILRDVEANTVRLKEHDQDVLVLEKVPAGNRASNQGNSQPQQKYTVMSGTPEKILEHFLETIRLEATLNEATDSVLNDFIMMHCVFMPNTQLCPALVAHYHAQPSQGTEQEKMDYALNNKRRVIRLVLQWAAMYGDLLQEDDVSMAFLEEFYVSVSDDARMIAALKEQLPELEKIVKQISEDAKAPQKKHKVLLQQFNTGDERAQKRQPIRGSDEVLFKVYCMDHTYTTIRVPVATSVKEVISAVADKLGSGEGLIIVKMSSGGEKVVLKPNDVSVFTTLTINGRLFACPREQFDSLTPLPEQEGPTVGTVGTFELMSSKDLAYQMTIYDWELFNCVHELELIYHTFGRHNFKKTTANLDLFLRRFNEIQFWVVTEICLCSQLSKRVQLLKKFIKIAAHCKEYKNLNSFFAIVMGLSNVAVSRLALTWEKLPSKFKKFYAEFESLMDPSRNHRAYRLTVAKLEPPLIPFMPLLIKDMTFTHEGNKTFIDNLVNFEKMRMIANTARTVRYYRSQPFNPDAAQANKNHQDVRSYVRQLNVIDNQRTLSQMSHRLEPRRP

[4] = target: Rap guanine nucleotide exchange factor 4 (Homo sapiens) (UniProt Q8WZA2); assay: Confirmatory qHTS for antagonist of cAMP-regulated guanine nucleotide exchange factor 4 (EPAC2) (AID 1645885); also: nearly all actives have a fitted effect of over 25% in size; also: potency is read from the fitted curve at half-maximal effect
[5] = target: Rap guanine nucleotide exchange factor 3 (Homo sapiens) (UniProt O95398); assay: Counterscreen qHTS for antagonist of cAMP-regulated guanine nucleotide exchange factor 3 (EPAC1) (AID 1645888);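 also: fluorescence loss as bound BODIPY-GDP is released from Rap1B; % of control where 0% means no effect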
Method in brief: (§1)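 Rap1B-BODIPY-GDP 250 nM + GDP 50 uM; cpds 7-pt, final 9.74 nM–152 uM (activator mode) or from 7.32 nM upwards (inhibitor mode); RT; FI 480/540 nm at 5 and 30 min, then ± cAMP, reread.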

[6] = target: Rap guanine nucleotide exchange factor 3 (Homo sapiens) (UniProt O95398); assay: Counterscreen qHTS for agonist of cAMP-regulated guanine nucleotide exchange factor 3 (EPAC1) (AID 1645889); also: nearly all actives have a fitted effect of over 40% in size; also: potency is read from the fitted curve at half-maximal effect; as to activation: % of control where 0% means no effect
Method in brief: as §1

[7] = target: Tumor susceptibility gene 101 protein (Homo sapiens) (UniProt Q99816); assay: qHTS Assay for Iinhibitors of HIV-1 Budding by Blocking the Interaction of PTAP/TSG101: Hit Validation (AID 651600); also: potency is read from the fitted curve at half-maximal effect; nearly all actives have a fitted effect of over 70% in size
Tumor susceptibility gene 101 protein (Homo sapiens), sequence (Q99816 whole entry, looked up, the tested form may be a part): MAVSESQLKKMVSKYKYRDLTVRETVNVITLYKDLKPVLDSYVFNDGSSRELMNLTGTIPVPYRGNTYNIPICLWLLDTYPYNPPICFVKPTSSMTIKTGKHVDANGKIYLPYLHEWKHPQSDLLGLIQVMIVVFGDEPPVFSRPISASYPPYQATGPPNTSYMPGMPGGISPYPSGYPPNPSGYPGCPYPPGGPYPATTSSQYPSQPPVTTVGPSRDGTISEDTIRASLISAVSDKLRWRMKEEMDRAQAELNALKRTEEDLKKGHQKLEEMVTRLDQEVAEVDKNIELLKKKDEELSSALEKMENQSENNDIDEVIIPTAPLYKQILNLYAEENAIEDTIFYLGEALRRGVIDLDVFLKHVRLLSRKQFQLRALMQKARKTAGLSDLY
Method in brief: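 Fluorescence polarization binding assay: Tsg101 binding domain (10 uM) mixed with compounds and FITC-labeled PTAP peptide (50 nM) in HEPES pH 7.5, 0.15 M NaCl, 0.01% Tween 20, EDTA, TCEP; 20 min at r.t.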

[8] = target: Lysosomal acid glucosylceramidase (Homo sapiens) (UniProt P04062); assay: Glucocerebrosidase-p2 (AID 348; in the data active = potency below about 10 µM; also: potency is read from the fitted curve at half-maximal effect); details: purified GBA, blue fluorogenic substrate, 40 min
Lysosomal acid glucosylceramidase (Homo sapiens), sequence (P04062 whole entry, looked up): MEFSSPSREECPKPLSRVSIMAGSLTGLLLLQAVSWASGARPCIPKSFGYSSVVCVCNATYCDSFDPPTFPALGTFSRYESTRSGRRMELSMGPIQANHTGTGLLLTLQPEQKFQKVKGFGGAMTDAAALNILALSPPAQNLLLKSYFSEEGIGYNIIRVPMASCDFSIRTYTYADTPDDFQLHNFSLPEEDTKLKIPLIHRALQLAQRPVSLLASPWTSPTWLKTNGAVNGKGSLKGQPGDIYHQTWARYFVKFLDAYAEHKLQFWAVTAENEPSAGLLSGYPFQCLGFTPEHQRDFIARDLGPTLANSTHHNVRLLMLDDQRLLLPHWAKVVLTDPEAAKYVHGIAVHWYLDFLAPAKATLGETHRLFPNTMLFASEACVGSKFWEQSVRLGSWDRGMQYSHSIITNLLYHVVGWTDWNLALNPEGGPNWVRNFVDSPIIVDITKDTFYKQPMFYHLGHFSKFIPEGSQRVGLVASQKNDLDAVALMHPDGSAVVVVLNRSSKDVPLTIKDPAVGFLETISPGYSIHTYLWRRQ
Method in brief: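 Compounds titrated from 0.6 nM upwards against 0.2 nM enzyme in pH 5.9 citric acid/KH2PO4, taurocholate, tween-20; blue fluorogenic substrate 80 uM, 40 min room temperature, stopped and read Ex 365/Em 440 for AC50.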

[9] = AP1 Signaling Pathway (AID 357; active = well fitted curve in either direction with a large enough effect, not every such curve was filed as active;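 also: ME-180 reporter cells stimulated with EGF at its EC50 level; % is scaled to controls: 0 for no effect and ±100 for the full control effect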)
Method in brief: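 Titration-series screen for positive or negative modulators of EC50 EGF-induced signaling in ME-180 cells carrying an AP-1-driven beta-lactamase reporter. After 5 hours at 37 degrees Celsius, CCF4 460nm/530nm emission ratio gave %Activity; AC50 values derived.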

[10] = target: Cytochrome P450 1A2 (Homo sapiens) (UniProt P05177); assay: p450-cyp1a2 (AID 410; calls by dose curve;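 also: -100% = full effect of reference inhibitor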)
Cytochrome P450 1A2 (Homo sapiens), sequence (P05177 whole entry, looked up): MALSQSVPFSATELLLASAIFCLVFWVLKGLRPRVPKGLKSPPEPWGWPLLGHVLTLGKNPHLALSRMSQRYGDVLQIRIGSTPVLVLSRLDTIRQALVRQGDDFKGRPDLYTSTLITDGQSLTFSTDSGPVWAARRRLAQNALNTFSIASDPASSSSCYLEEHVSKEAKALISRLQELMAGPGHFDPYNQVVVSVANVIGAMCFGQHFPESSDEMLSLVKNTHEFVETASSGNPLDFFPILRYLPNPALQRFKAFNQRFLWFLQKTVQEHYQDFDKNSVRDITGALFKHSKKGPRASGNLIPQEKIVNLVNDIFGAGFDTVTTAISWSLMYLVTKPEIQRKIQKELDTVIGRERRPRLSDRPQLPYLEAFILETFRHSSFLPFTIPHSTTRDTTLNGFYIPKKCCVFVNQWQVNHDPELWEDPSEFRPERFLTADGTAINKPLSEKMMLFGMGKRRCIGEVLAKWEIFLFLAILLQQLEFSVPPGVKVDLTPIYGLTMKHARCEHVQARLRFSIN
Method in brief: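 Inhibition was calculated relative to 57 uM furafylline (full inhibition). The reaction used human CYP1A2 at 20nM with Luciferin-ME at its Km, 100uM, driven by an NADPH-regenerating system for 60 min at room temperature.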

[11] = target: Glucocorticoid receptor (Homo sapiens) (UniProt P04150); assay: GR-GFP Redistribution (AID 450;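 active = compounds whose dose series gives a full or clear partial fitted curve of increased nuclear translocation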; also: potency is read from the fitted curve at half-maximal effect); details: U2OS GR-GFP nuclear translocation, laser cytometry, 2 h
Glucocorticoid receptor (Homo sapiens), sequence (P04150 whole entry, looked up, the tested form may be a part): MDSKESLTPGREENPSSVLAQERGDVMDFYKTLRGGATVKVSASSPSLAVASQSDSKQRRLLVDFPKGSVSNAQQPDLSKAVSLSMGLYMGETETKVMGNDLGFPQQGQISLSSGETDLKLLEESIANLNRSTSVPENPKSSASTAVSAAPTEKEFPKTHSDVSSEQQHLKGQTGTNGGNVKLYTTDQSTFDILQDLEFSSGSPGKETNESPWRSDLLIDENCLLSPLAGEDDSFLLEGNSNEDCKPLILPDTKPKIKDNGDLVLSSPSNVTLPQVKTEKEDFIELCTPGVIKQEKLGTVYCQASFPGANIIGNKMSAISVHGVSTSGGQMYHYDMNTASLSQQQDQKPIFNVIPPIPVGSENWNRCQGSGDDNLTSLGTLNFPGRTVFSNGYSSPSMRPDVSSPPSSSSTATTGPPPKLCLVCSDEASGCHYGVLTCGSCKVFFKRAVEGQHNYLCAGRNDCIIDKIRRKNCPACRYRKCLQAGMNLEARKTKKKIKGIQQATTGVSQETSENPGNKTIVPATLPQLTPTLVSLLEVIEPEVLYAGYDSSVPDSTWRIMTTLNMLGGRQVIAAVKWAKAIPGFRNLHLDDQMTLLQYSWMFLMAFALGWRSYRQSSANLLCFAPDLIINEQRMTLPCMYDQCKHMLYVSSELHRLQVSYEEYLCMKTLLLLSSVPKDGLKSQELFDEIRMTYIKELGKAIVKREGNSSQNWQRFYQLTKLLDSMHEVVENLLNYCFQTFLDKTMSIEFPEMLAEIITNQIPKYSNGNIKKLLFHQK

[12] = target: Glucocorticoid receptor (Homo sapiens) (UniProt P04150); assay: GR-EFC Redistribution (AID 451; calls by dose curve; also: potency is read from the fitted curve at half-maximal effect); details: CHO-K1 GR-EFC translocation, beta-gal luminescence, 2 h
Method in brief: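 Translocation of GR-ED fusion to nuclear EA restores b-gal, read by luminescence after 1 h room-temperature detection. Engineered CHO-K1 biosensor cells, 1,000/well, exposed 2 h at 37 C to titrations up to 46 uM final.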

[13] = target: Mitogen-activated protein kinase 10 (Mus musculus) (UniProt Q61831); assay: JNK3 AlphaScreen Assay (AID 530; active = well fitted curve in either direction with a large enough effect, not every such curve was filed as active;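 also: kinase came from lysate of stimulated human HepG2 cells; signal reports phosphorylation of biotinylated GST-cJun 1-79 at Ser73 with 10 µM ATP; % is scaled to controls: 0 for no effect and ±100 for the full control effect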)
Method in brief: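 Room-temperature AlphaScreen kinase assay; pre-activated HepG2 lysate as JNK3 source, biotin-GST-cJun(1-79) substrate, 10 uM ATP, compound 15 min preincubation.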

[14] = target: 3',5'-cyclic-AMP phosphodiesterase 4B (Homo sapiens) (UniProt Q07343); assay: qHTS Assay for Inhibitors of PDE-IV (AID 607; active = well fitted activation curve with a large enough effect in the main read-out, with a control signal flat, not every such curve was filed as active; also: % of control where 0% means no effect)
3',5'-cyclic-AMP phosphodiesterase 4B (Homo sapiens), sequence (Q07343 whole entry, looked up): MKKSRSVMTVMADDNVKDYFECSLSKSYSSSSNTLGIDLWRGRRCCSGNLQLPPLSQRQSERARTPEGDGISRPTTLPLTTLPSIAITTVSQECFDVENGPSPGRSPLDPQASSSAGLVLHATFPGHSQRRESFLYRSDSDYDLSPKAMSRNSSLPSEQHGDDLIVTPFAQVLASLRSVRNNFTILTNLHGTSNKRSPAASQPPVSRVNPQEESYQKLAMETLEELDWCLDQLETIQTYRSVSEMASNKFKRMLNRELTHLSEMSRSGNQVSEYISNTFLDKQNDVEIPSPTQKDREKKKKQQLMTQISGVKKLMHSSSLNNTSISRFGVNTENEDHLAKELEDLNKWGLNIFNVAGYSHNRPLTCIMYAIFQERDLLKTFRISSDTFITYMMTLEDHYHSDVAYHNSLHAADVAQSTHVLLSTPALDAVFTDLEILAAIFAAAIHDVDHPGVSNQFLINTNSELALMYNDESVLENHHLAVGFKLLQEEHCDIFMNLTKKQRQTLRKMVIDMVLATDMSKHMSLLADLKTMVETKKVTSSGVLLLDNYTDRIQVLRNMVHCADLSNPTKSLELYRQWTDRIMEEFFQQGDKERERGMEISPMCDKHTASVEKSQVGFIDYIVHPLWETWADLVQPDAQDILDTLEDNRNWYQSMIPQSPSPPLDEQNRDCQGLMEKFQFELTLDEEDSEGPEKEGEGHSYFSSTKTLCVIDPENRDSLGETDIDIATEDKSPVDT
Method in brief: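 The readout is membrane depolarisation from a cAMP-sensing CNG channel, detected with a potential dye at ex 535/em 590. Cells were HEK293-derived (endogenous PDE-IV) at 1000 cells/well, titrated up to 22.9 uM final.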

[15] = NFAT Signaling Pathway (AID 444; active = well fitted curve in either direction with a large enough effect, not every such curve was filed as active;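 also: carbachol stimulus at about its EC50 of 1 µM final; % is scaled to controls: 0 for no effect and ±100 for the full control effect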); details: Jurkat NFAT-bla M1, carbachol, beta-lactamase ratio, 5 h; at 17.2 µM (top of the series)
Method in brief: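 Read-out: CCF4 FRET ratio (460 nm/530 nm) after 1 h RT dye loading, used for %activity and AC50 from titration series. Cells: Jurkat NFAT-β-lactamase/M1 line, treated with compound plus 1 uM carbachol for 5 h, 37 °C.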

[16] = Stat Signaling Pathway (AID 446; active = well fitted curve in either direction with a large enough effect, not every such curve was filed as active;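 also: ME-180 cervical cancer cells given 40 pM IL-6 alongside compound; SIE-controlled beta-lactamase reporter measured as 460/530 nm FRET emission ratio; % is scaled to controls: 0 for no effect and ±100 for the full control effect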)
Method in brief: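 Screening format detects activators and inhibitors alike: ME-180 SIE-bla cells stimulated at 40 pM IL-6 for 5 hrs with compound, then dual-emission beta-lactamase read at 405 nm excitation.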

CC[C@@H]1c2ccccc2[C@@H]2CC[C@H]1N2c1ccccc1
inactive: Potency [1] | Potency [2] | activation [3] 4.18% [at 17.1 µM, percent relative to cAMP agonist control] | activity change, negative = inhibition [4] -6.37% [at 12.7 µM] | activity change, negative = inhibition [5] -4.57% [at 30.8 µM] | activation [6] -4.47% [at 30.8 µM]

CCC(=NCCCO)c1c(O)n(-c2ccc(OC)cc2)c(=O)[nH]c1=O
inactive: Potency [1] | Potency [2] | activation [3] 2.6% [at 17.1 µM, percent relative to cAMP agonist control] | activity change, negative = inhibition [4] -12.3% [at 12.7 µM] | activation [6] -4.42% [at 30.8 µM]

O=c1cc(C(F)(F)F)c2cc3c4c(c2o1)CCCN4CCC3
active: Potency [7] 0.651 µM | Potency [2] 50.1 µM | Potency [3] 39.8 µM | Potency [4] 60.1 µM | Potency [6] 50.1 µM
inactive: Potency [1] | outcome [5]

COC(=O)C1=C(c2cc3ccccc3s2)C[C@@H]2CC[C@H]1N2C(=O)NCc1ccc(C(F)(F)F)cc1
inactive: Potency [1] | Potency [2] | Potency [3] | Potency [4] | Potency [6]

COC(=O)C1=C(c2cc3ccccc3s2)C[C@@H]2CC[C@H]1N2C(=O)NC1CC1
inactive: Potency [1] | Potency [2] | Potency [3] | Potency [4] | outcome [5] | Potency [6]

CC(C)c1ccc(C(c2c(O)c3ccccc3oc2=O)c2c(O)c3ccccc3oc2=O)cc1
active: Potency [1] 15.1 µM
inactive: Potency [8] > 11.4 µM | outcome [9] | activity change, negative = inhibition [10] -18.8% [at 2.29 µM] | Potency [11] > 46 µM | Potency [12] > 9.22 µM | activity change, negative = inhibition [13] -6.98% [at 11.4 µM] | Potency [14] | Potency [2] | Potency [3] | Potency [4] | outcome [5] | Potency [6]

CCN(CC)c1ccc(N=Cc2c(O)n(-c3cc(OC)ccc3OC)c(=O)[nH]c2=O)cc1
active: Potency [2] 70.8 µM
inactive: outcome [9] | activity change, negative = inhibition [15] -6.84% | outcome [16] | Potency [11] > 20.6 µM | Potency [1] | activation [3] 4.47% [at 17.1 µM, percent relative to cAMP agonist control] | activity change, negative = inhibition [4] -9.2% [at 12.7 µM]

COc1ccc(OCC(=O)N2CCN(CC3CC4C=CC3C4)CC2)cc1 (configuration not stated)
inactive: Potency [1] | Potency [2] | activation [3] 6.59% [at 17.1 µM, percent relative to cAMP agonist control] | activity change, negative = inhibition [4] 6.27% [at 12.7 µM] | activation [6] 5.29% [at 30.8 µM]

O=C1Nc2ccccc2/C1=C/c1nc2ccccc2c(=O)n1-c1ccc(O)cc1
inactive: Potency [2] | activation [3] 2.57% [at 17.1 µM, percent relative to cAMP agonist control] | activity change, negative = inhibition [4] 0.205% [at 12.7 µM] | activation [6] 1.32% [at 30.8 µM]
active: Potency [1] 35.5 µM

O=C1NC(=O)N(Cc2ccc(F)cc2)C(=O)/C1=C\c1ccc([N+](=O)[O-])s1
active: Potency [1] 12 µM | Potency [6] 22.4 µM
inactive: Potency [2] | Potency [3] | Potency [4] | outcome [5]

CN1C(=O)/C(=C/c2cccn2-c2ccc3ccccc3c2)C(=O)NC1=S
inactive: Potency [2] | Potency [3] | Potency [4] | outcome [5] | Potency [6]
active: Potency [1] 33.8 µM
